Many of the other results were omitted from the sample, so hits are more common in it than they were.
Tb PYK inh: blocks Trypanosoma brucei pyruvate kinase; actives 0.12% (n = 410,000); Potency, µM (doses to about 76.8 µM), actives largely listed as inhibitors; TbPYK enzyme, Kinase-Glo Plus ATP luminescence, 45 min; Q57TT1; note: nearly all actives have a fitted effect of over 50% in size
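Luminescence from Kinase-Glo Plus, added after a 45-minute room-temperature reaction, served as the end-point read-out. The enzyme and substrate were preincubated with compound before ADP (130 uM final) initiated turnover. Concentration-effect curves came from normalized qHTS data.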
Cycloheximide cs: affects cycloheximide protein synthesis inhibition readout, counter-screen; cell reporter, cycloheximide protein synthesis inhibition counterscreen; max response, %; actives 12% (n = 300,000); in the data active = max response mostly above about 13%, no sharp cut-off; inactive = mostly below about 14%; note: read at 38.3 µM for the half of the compounds with a filed dose
LmPK inh: LmPK (Leishmania mexicana) enzyme inhibition; purified LmPK, Kinase-Glo ATP luminescence, 1 h; actives 0.37% (n = 290,000); AID 1721; Potency, µM (top dose mostly 57.5 µM), usual class: inhibitors
Target sequence (Q27686 whole entry, looked up): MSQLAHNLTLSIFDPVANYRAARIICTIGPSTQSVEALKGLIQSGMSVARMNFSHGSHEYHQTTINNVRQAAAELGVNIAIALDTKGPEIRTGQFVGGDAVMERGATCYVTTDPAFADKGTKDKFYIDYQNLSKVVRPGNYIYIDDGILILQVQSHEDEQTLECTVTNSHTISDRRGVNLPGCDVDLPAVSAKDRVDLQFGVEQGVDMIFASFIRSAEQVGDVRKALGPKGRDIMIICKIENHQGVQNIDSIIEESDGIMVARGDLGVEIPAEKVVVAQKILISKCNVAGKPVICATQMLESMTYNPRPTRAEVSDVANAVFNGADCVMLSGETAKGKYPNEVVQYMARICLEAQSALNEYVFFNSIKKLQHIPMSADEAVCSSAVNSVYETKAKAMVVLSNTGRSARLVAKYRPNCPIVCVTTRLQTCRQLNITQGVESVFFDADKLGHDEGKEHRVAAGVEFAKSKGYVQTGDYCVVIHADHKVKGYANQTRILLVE
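Screened at intermediate enzyme activity to detect both inhibitors and activators: LmPK at 0.1 nM, with a 0.5 nM enzyme column as activation reference. PEP 0.5 mM, ADP 0.1 mM; ATP detected by luminescence after 1 h.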
Shiga inhibitor: blocks Shiga toxin action in Vero cells | Vero cells, Shiga toxin protein synthesis inhibition reporter | actives 9.2% (n = 290,000) | inhibition, % at 38.7 µM | AID 2315; in the data active = inhibition mostly above about 28%, no sharp cut-off; inactive = mostly below about 43%
RE007 growth inh: less growth of the S. pombe RE007 Vpr strain; actives 0.21% (n = 360,000); S. pombe RE007 Vpr strain, BacTiter-Glo ATP luminescence, 24 h; AID 651644; Potency, µM (doses to about 92.2 µM), actives largely listed as inhibitors; active = well fitted falling curve with a large enough effect; inconclusive = small, poorly fitted or top-dose-only effect; inactive = no such curve, though single readings can be large or run the other way; note: nearly all actives have a fitted effect of over 50% in size
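Fission yeast strain RE007, carrying one chromosomally integrated HIV-1 vpr copy, was seeded at OD 0.01 in PMG+AL medium with 23 nL pinned compound. After 24 h at 30 °C and 99% humidity, viability was read by BacTiter-Glo luminescence.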
FBPA Giardia inh: inhibitors of Giardia lamblia fructose-1,6-bisphosphate aldolase | A8B2U2 | purified Giardia FBPA | Potency, µM (titrated, usually from 59.6 µM), hits mostly inhibitors | actives 0.71% (n = 290,000) | AID 2451; note: nearly all actives have a fitted effect of over 55% in size
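40 nM FBPA preincubated 10 min at RT with compound (up to 57.5 uM final), then substrate plus GAPDH/TPI/NAD/arsenate coupling and diaphorase/resazurin added. Fluorescence read after 20 min at RT, 525/598 nm.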
Hits are given with their value; - = inactive; ? = inconclusive; . = not tested or not shown; [ ] = remark or other dose. Unless noted, calls come from the whole dose curve; as a rule, active = well fitted curve in the direction sought with a large enough effect; inconclusive = small, poorly fitted or top-dose-only effect, or another doubt; inactive = no such curve, though single readings can be large; an effect the other way counts as inactive or inconclusive.

SMILES | Tb PYK inh | Cycloheximide cs | LmPK inh | Shiga inhibitor | RE007 growth inh | FBPA Giardia inh
O=S1(=O)C=C(SCCN2CCCCC2)c2ccccc21 | - | 26 | - | 37 | ? | -
COc1ccc(CNc2ncnc3ccc(-c4c(C)noc4C)cc23)cc1 | . | - | . | - | . | -
O=C(NCCc1ccccc1)c1ccncc1 | . | 32 | - | 95 | . | -
CCOc1ccc(N(CC(=O)Nc2ccccc2Cl)S(C)(=O)=O)cc1 | - | 28 | - | 74 | - | -
COc1cc(CNc2ccc3c(c2)OCCO3)ccc1OCC(N)=O | - | - | - | - | - | -
O=C(Cc1ccccc1[N+](=O)[O-])NNC(=O)Nc1ccc2c(c1)OCO2 | - | - | - | - | - | -
O=C1c2ccccc2C(=O)c2c1cccc2N1CCOCC1 | - | 27 | - | 79 | - | -
Cc1ccc(S(=O)(=O)N2CCN(S(=O)(=O)N3CCC(C)CC3)CC2)cc1C | - | - | - | - | - | -
CCn1c(COc2cccc(C)c2)nc2ccccc21 | - | 21 | - | - | - | -
CN(Cc1ccc(F)cc1)S(=O)(=O)c1nnc(NC(=O)c2ccc(F)cc2)s1 | -[15.4 µM] | . | . | . | . | .
CCN(CC)c1ccc(N=Nc2ccc(S(=O)(=O)N(C)C)cc2)c(S(=O)(=O)NCC[n+]2ccccc2)c1 | - | . | . | . | . | .
COc1ccc(CSc2nc3ccncc3n2Cc2nc(-c3ccc(OC)c(OC)c3)oc2C)cc1 | - | . | . | . | . | .
CC(C)(C)c1ccc(C(=O)NNC(=O)C(=O)N2CCCCC2)cc1 | - | 17 | - | 39 | - | -
COc1cc2oc(-c3ccc(O)cc3)cc(=O)c2c(OC)c1O | - | - | - | - | . | -
Cc1ccc(C)c(OCc2cc(C(=O)N3CCN(C(=O)c4ccco4)CC3)no2)c1 | - | 41.7 | - | 78.3 | - | .
COC(=O)c1ccc(OCC(O)CNCC(c2ccc(OC)cc2)N(C)C)c(OC)c1 (centres undefined) | - | - | - | 52.3 | - | -
CCN(c1ccccc1)S(=O)(=O)c1ccc(Cl)c(C(=O)NCC2CCCO2)c1 (centres undefined) | - | - | - | - | - | -
Fc1ccc(CSc2nnc3ccccn23)c(Cl)c1 | - | 44 | - | 96 | - | -
CC(=O)OCC(NC(=O)C(Cc1ccccc1)NC(=O)OC(C)(C)C)C1OC(n2cc(C)c(=O)[nH]c2=O)C(OC(C)=O)C1OC(C)=O (centres undefined) | . | - | . | - | . | -
CN(CC1COc2ccccc2O1)C(=S)NC1CCCCC1 (centres undefined) | - | 24.8 | - | 59.5 | - | -
Cc1ccc(NC(=O)NCCOCCn2c(=O)oc3ccccc32)c(C)c1 | - | . | . | . | . | .
O=c1c2sccc2nc(SCc2ccc([N+](=O)[O-])cc2)n1Cc1ccccn1 | - | 26 | - | 62 | - | -
CCOC(=O)c1cc(-c2ccc(OC)cc2)nn1-c1ccccc1C(=O)O | - | - | - | - | - | -
Cc1c(C)c2ccc(OCC(=O)Nc3nccs3)cc2oc1=O | - | 45 | - | 78 | - | .
O=C(Cc1ccccc1)Nc1cc(-c2nc3cc(Cl)ccc3o2)ccc1Cl | - | . | . | . | . | .
SMILES | Tb PYK inh | Cycloheximide cs | LmPK inh | Shiga inhibitor | RE007 growth inh | FBPA Giardia inh
COC(=O)c1ccc(NC(=O)c2cccc(Cl)c2)o1 | - | 24.2 | - | 58.3 | - | -
Cc1c(C(=O)N2C[C@@H](C)O[C@@H](C)C2)oc2c(F)cccc12 | - | 40 | - | 70 | - | -
CCCC12CN3CC(CCC)(CN(C1)C3c1ccc(OCc3ccccc3)cc1)C2=O (centres undefined) | - | . | . | . | . | .
COc1ccc(Cc2nc3c4cnn(-c5cccc(F)c5)c4ncn3n2)cc1 | - | . | . | . | . | .
O=C(c1ccccc1)c1ccc2ccccc2c1 | - | . | . | . | - | .
COCC(=O)N1CCC(Oc2ccc(C(=O)N(C)CCCC3CCCC3)cc2)CC1 | - | 21.7 | - | - | - | -
Cc1ccc(/C=N/NC(=O)c2ccc(C(=O)N/N=C/c3ccc(C)s3)o2)s1 | - | - | - | - | - | -
O=C1C(Cl)=C(N2CCCCCC2)C(=O)N1c1ccccc1 | - | 25 | - | - | ? | -
COc1cc(OC)c(NC(=O)NC(C)c2c(-n3cccc3)sc(C)c2C)cc1Cl (centres undefined) | - | . | . | . | . | .
Cc1nc(-c2ccc3c(c2)OCO3)cs1 | - | 16 | - | 43 | - | -
O=C(Nc1ccc2c(c1)CCC2)c1cc2ccccc2o1 | - | 65 | - | 55 | ? | -
Clc1ccccc1Nc1nnc(-c2ccncc2)s1 | ? | 41 | 4.5µM | 28 | 32µM | -
COc1ccc(/C=N/NC(=O)CN2CCCC2)cc1 | - | - | - | - | - | -
Cc1cccc(Nc2ncnc3c2cnn3C)c1 | - | - | - | - | - | -
O=C(Cc1ccccc1)NCc1ccncc1 | - | 42 | - | 67 | - | -
CCC(C(=O)Nc1cccc(-c2cn3cccnc3n2)c1)c1ccccc1 (centres undefined) | - | . | . | . | . | .
CC1CN(C(=O)CCC(=O)N2CCN(c3cccc(C(F)(F)F)c3)CC2)c2ccccc2O1 (centres undefined) | - | - | - | - | - | .
CCCCNC(=O)CSc1nc2ccc(N3CCOCC3)cc2c(=O)n1Cc1ccc(OC)cc1 | - | - | - | - | - | ?
COc1cccc(-c2csc(N3CCN(C(=O)Nc4ccc(Cl)cc4)CC3)n2)c1 | - | 28.4 | - | 45.3 | - | -
O=C(Nc1ccc(Br)cc1)c1ccccc1CC[N+](=O)[O-] | - | - | - | - | - | -
Cc1cccc(CNC(=O)Cn2ccc3cc(S(=O)(=O)N4CCC(C)CC4)ccc32)c1 | - | . | . | . | . | .

Screens from PubChem BioAssay.
